Test results from PubChem BioAssay (EPA / NIEHS).
Results filed as inconclusive are left out. Activity calls are given as the source filed them. The calls were made as follows, unless noted: active = hit-call score of the fitted dose curve at least 0.9, where 1 is the maximum; inactive = score below 0.9.

Key:
[1] = CCTE_Mundy_HCI_Cortical_Synap_Neur_Matur_BPCount: CCTE's Synaptogenesis and Neurite Maturation Assay in rat cortical cells for Branch Point Count, Mundy Lab (AID 2284211)
Procedure, shortened: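 HCI read-out of branch points from MAP2/synaptophysin/Hoechst immunofluorescence; rat cortical cultures, AraC DIV 5, dosing DIV 7, fixed DIV 12; fit in positive direction vs DMSO baseline.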

[2] = CCTE_Mundy_HCI_Cortical_NOG_NeuriteCount: CCTE's Neurite Outgrowth Assay in rat cortical cells for Neurite Count, Mundy Lab (AID 2284212);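 also: cells fixed about two days after chemical exposure began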
Procedure, shortened: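 Rat cortical primary cells; compound added 2 h post-plating, 1/10 dilution of working solution. Anti-betaIII-tubulin/AF488 ICC; ArrayScan neurite count vs DMSO.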

[3] = CCTE_Mundy_HCI_Cortical_Synap_Neur_Matur_NeuriteCount: CCTE's Synaptogenesis and Neurite Maturation Assay in rat cortical cells for Neurite Count, Mundy Lab (AID 2284222)
Procedure, shortened: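 Chemical exposure runs DIV 7–12 in rat cortical cultures, glia suppressed by AraC at DIV 5; measurement is at DIV 12. Imaging-derived neurite counts are fitted against DMSO baseline.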

[4] = CCTE_Mundy_HCI_hNP1_Pro_ResponderAvgInten: CCTE's Proliferation Assay in human neuroprogenitor cells, Mundy Lab (AID 2284224; active = hit-call score of the fitted dose curve at least 0.9, where 1 is the maximum;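 also: human neural progenitor cells hNP1 derived from WA09 embryonic stem cells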)
Procedure, shortened: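 Proliferation was scored as BrdU labelling intensity in human neural progenitors derived from WA09 embryonic cells, measured 26.25 hours after chemical dosing. Activity was fitted relative to DMSO.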

[5] = CCTE_Mundy_HCI_Cortical_NOG_BPCount: CCTE's Neurite Outgrowth Assay in rat cortical cells for Branch Point Count, Mundy Lab (AID 2284237);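 as to AC50: branch points counted about two days after chemical exposure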
Procedure, shortened: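 Measured 50.33 h after dosing, this morphology endpoint uses rat primary cortical cultures labelled for betaIII-tubulin. Branch points are quantified by high-content imaging, with DMSO as negative control and baseline.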

[6] = CCTE_Mundy_HCI_Cortical_Synap_Neur_Matur_NeuronCount: CCTE's Synaptogenesis and Neurite Maturation Assay in rat cortical cells for Neuron Count, Mundy Lab (AID 2284242; active = hit-call score of the fitted dose curve at least 0.9, where 1 is the maximum;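 as to AC50: hits reduce neuron count versus DMSO baseline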)
Procedure, shortened: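 Neuron counts come from automated high-content imaging of Hoechst nuclei and MAP2/synaptophysin immunostaining at DIV 12, with loss of signal judged against DMSO. Cultures of rat cortical cells had glial growth arrested by AraC at DIV 5; chemical exposure began DIV 7.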

[7] = IUF_NPC5_oligodendrocyte_differentiation_120hr: Leibniz Research Institute for Environmental Medicine (IUF) 120-hour Oligodendrocyte Differentiation Assay (NPC5) (AID 2284304; active = hit-call score of the fitted dose curve at least 0.9, where 1 is the maximum;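 also: primary human fetal neural progenitor spheres plated to migrate and differentiate; share of O4-positive cells among Hoechst nuclei found by CNN image analysis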)
Procedure, shortened: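 Oligodendrocyte differentiation was scored after 120 h as the O4-positive share of Hoechst-stained nuclei across the neurosphere migration area, using a trained convolutional neural network on high-content fluorescence images. Human fetal neural progenitor spheres were dosed from day 0, normalised to DMSO.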

[8] = IUF_NPC4_neurite_area_120hr: Leibniz Research Institute for Environmental Medicine (IUF) 120-hour Neuronal Morphology Assay for Neurite Area (NPC4) (AID 2284305; active = hit-call score of the fitted dose curve at least 0.9, where 1 is the maximum)
Procedure, shortened: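 Neurite area (pixels, nuclei excluded) of TUBB3-positive neurons from hNPC spheres differentiating 5 days under continuous exposure at 37 C, 5% CO2. High-content imaging; loss of signal versus DMSO control across 7 concentrations.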

[9] = CCTE_Mundy_HCI_iCellGluta_NOG_NeuriteLength: CCTE's Neurite Outgrowth Assay in iCellGluta cells for Neurite Length, Mundy Lab (AID 2284318; active = hit-call score of the fitted dose curve at least 0.9, where 1 is the maximum)
Procedure, shortened: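 Automated high-content imaging of betaIII-tubulin (Alexa Fluor-488) and Hoechst-stained cells gave neurite length, normalized to the DMSO baseline.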

[10] = IUF_NPC1_cytotoxicity_72hr: Cytotoxicity Assessment at 72 hours in the Leibniz Research Institute for Environmental Medicine (IUF) Neural Progenitor Cell Proliferation Assay (NPC1) (AID 2284332; active = hit-call score of the fitted dose curve at least 0.9, where 1 is the maximum;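 also: rising LDH signal means more cytotoxicity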)
Procedure, shortened: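 Cytotoxicity by LDH membrane-integrity assay on medium supernatants, fluorescence via resazurin reduction, after 3-day single exposure of primary hNPC spheres at 37C, pH 7.2-7.6 with growth factors. Fitted upward against baseline.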

[11] = CCTE_Mundy_HCI_iCellGluta_NOG_NeuronCount: CCTE's Neurite Outgrowth Assay in iCellGluta cells for Neuron Count, Mundy Lab (AID 2284340; active = hit-call score of the fitted dose curve at least 0.9, where 1 is the maximum;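 also: cells fixed about 48 h after compound addition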)
Procedure, shortened: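 Neuron count read by automated high-content imaging of Hoechst 33342 and betaIII-tubulin/Alexa Fluor-488 labelling in human iPSC glutamatergic neurons. Activity fitted relative to DMSO.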

[12] = CCTE_Harrill_HTTr_Apoptosis_MCF7: CCTE's 6-hour Apoptosis Assessment for the High-Throughput Transcriptomics (HTTr) Platform, in MCF-7 cells cultured in DMEM + 10% fetal bovine serum, Harrill Lab (AID 2284011)
Procedure, shortened: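 MCF-7 (DMEM + 10% FBS), 384-well; 8-pt dilution series, 6 h chemical exposure; caspase-3/7 activation via CellEvent Caspase 3/7 Green, HCI; bidirectional fit vs DMSO.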

[13] = CCTE_Harrill_HTTr_CellCount_MCF7: CCTE's Cell Proliferation Assessment for the High-Throughput Transcriptomics (HTTr) Platform, Harrill Lab (AID 2284012; active = hit-call score of the fitted dose curve at least 0.9, where 1 is the maximum;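 also: cells exposed to compound for six hours; intended direction is loss of nuclei count meaning fewer cells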)
Procedure, shortened: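 Cell count from high-content imaging of Hoechst-labeled nuclei serves as viability/growth readout. Chemicals were applied to MCF-7 cells in eight concentrations for six hours, with fitting in both directions relative to DMSO.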

[14] = Tanguay_ZF_120hpf_MUSC: Oregon State University Tanguay Lab 120 Hour Post-fertilization zebrafish Assay for Muscle Malformation (AID 2284401)
Procedure, shortened: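 Scored as a binary brightfield endpoint at 120 hpf, fitted versus DMSO. Single dechorionated wild-type (Tropical 5D) zebrafish embryos per well, statically exposed at 28C from 6 hpf onward with final DMSO 0.64%.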

[15] = UKN5_HCS_SBAD2_cell_viability: Viability Assessment in the University of Konstanz (UKN) Leist Lab Neurite Outgrowth Assay in human iPSC-derived immature Dorsal Root Ganglia Neurons (UKN5) (AID 2284056)
Procedure, shortened: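 iPSC-derived immature peripheral neurons (SBAD2) seeded on Matrigel with CHIR99021, SU5402 and DAPT, dosed 1 h later for 24 h. Viability from Hoechst H-33342 and calcein-AM live staining, high-content imaging; bidirectional fit versus DMSO.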

[16] = UKN5_HCS_SBAD2_neurite_outgrowth: University of Konstanz (UKN) Leist Lab Neurite Outgrowth Assay in human iPSC-derived immature Dorsal Root Ganglia Neurons (UKN5) (AID 2284070); conditions: actives raise or lower the signal
Procedure, shortened: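 Neurite area from calcein-AM high-content images after 24 h exposure (staining included), with H-33342 for viability, fitted both directions against DMSO. Cells: thawed immature SBAD2 peripheral neurons, 100.000 cells/cm2, with CHIR99021, SU5402, DAPT; dosing 1 h after seeding.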

[17] = UKN4_HCS_LUHMES_neurite_outgrowth: University of Konstanz (UKN) Leist Lab Neurite Outgrowth Assay in human LUHMES cells (UKN4) (AID 2284206); conditions: actives raise or lower the signal
Procedure, shortened: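 After 24 h compound treatment beginning shortly after replating of 2-day-differentiated LUHMES cells, calcein-AM and H-33342 live staining allowed high-content imaging of neurite area and viability. Fitted bidirectionally against DMSO.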

[18] = UKN4_HCS_LUHMES_cell_viability: Viability Assessment in the University of Konstanz (UKN) Leist Lab Neurite Outgrowth Assay in human LUHMES cells (UKN4) (AID 2284232)
Procedure, shortened: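 Viability was read by high-content imaging of calcein-AM/H-33342-stained cells after 24 h toxicant exposure, staining included. Cells: human LUHMES on day 2 of dopaminergic differentiation, dosed shortly after attachment; DMSO baseline, bidirectional curve fitting.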

Measured: AC50

CC1(C)C(C=C(Cl)Cl)C1C(=O)O[C@H](C#N)c1cccc(Oc2ccccc2)c1 (stereo partly drawn)
inactive: [8] | [9] | [10] | [11]
active: [1] 12.8 µM | [2] 80 µM | [3] 12.3 µM | [4] 23.3 µM | [5] 80 µM | [6] 10.1 µM | [7] 1.32 µM

CC(C)(C)OOC(C)(C)C#CC(C)(C)OOC(C)(C)C
inactive: [12] | [13]

O=c1[nH]c2c(c(=O)n1C1CCCCC1)CCC2
inactive: [13]

FC(F)(F)C(F)(F)C(F)(F)C(F)(F)C(F)(F)C(F)(F)I
inactive: [14]

CC(C)CC(C)c1sccc1NC(=O)c1cn(C)nc1C(F)(F)F (stereo not drawn)
active: [17] 73.1 µM | [7] 5.68 µM
inactive: [15] | [16] | [18] | [8] | [10]

C=CCN1CC[C@]23c4c5ccc(O)c4O[C@H]2C(=O)CC[C@@]3(O)[C@H]1C5
inactive: [1] | [2] | [3] | [5]

CC(=O)[O-].[Tl+]
active: [1] 9.92 µM | [2] 59.5 µM | [3] 25.3 µM | [5] 50 µM | [6] 15.4 µM | [8] 30.9 µM | [9] 2.79 µM | [11] 31.3 µM
inactive: [4] | [10]

CCOP(=O)(OCC)SCSC(C)(C)C
inactive: [1] | [3] | [7] | [10] | [11]
active: [2] 75.4 µM | [5] 62.1 µM | [9] 9.83 µM

O=C(O)CCC(F)(F)C(F)(F)C(F)(F)F
inactive: [14]

COP(=O)(OC)SCN1C(=O)c2ccccc2C1=O
inactive: [1] | [2] | [3] | [4] | [5] | [7] | [8] | [10] | [11]
active: [9] 50.5 µM

O=C(O)C(F)(F)C(F)(F)C(F)(F)C(F)(F)C(F)(F)C(F)(F)C(F)(F)C(F)(F)C(F)(F)C(F)F
inactive: [14]

C[C@@]1(CO)[C@H](O)CC[C@@]2(C)[C@H]1CC[C@H]1C[C@@H]3C[C@@]12CC[C@]3(O)CO
inactive: [4]

CC1(C)C(C=C(Cl)c2ccc(Cl)cc2)C1C(=O)OC(C#N)c1ccc(F)c(Oc2ccccc2)c1 (stereo not drawn)
active: [1] 50 µM | [2] 39.1 µM | [5] 23.5 µM | [9] 67.3 µM
inactive: [3] | [4] | [6] | [7] | [10] | [11]

OC(O)(C(F)C(O)(O)C(F)(F)F)C(F)(F)F
inactive: [14]

O=C1N[C@@H]2C(=C[C@H](O)[C@@H](O)[C@H]2O)c2cc3c(c(O)c21)OCO3
inactive: [10]
active: [15] 0.0303 µM | [16] 0.0327 µM | [17] 0.0456 µM | [18] 0.256 µM | [7] 0.0121 µM | [8] 0.00933 µM

C=CC(=O)OCC(F)(F)C(F)(F)C(F)(F)C(F)(F)C(F)(F)C(F)(F)C(F)(F)C(F)F
inactive: [14]

OCCCC(F)(F)C(F)(F)C(F)(F)C(F)(F)C(F)(F)C(F)(F)C(F)(F)F
inactive: [14]

CN1CC=C(c2ccccc2)CC1
inactive: [15] | [16] | [17] | [18]

OCC(F)(F)C(F)(F)C(F)(F)C(F)(F)C(F)(F)C(F)(F)CO
inactive: [14]

[CH3][Sn]([CH3])([CH3])[Cl]
active: [15] 18.8 µM | [16] 3.1 µM | [17] 2.5 µM | [18] 4.02 µM

O.O.O.O.O.[Cd+2].[Cd+2].[Cl-].[Cl-].[Cl-].[Cl-]
active: [6] 1.24 µM
inactive: [4]

[CH3][Sn]([CH3])[CH3]
active: [6] 1.67 µM

CC(C)(C)C(=O)CC(=O)C(F)(F)C(F)(F)C(F)(F)F
inactive: [14]

O=C(O)C(F)(F)C(F)(F)C(F)(F)C(F)(F)C(=O)O
inactive: [14]

CCOP(=S)(OCC)SCS(=O)C(C)(C)C (stereo not drawn)
inactive: [1] | [2] | [3] | [4] | [5] | [7] | [8] | [9] | [10] | [11]

CC1(C)C(C=C(Cl)Cl)[C@H]1C(=O)O[C@H](C#N)c1cccc(Oc2ccccc2)c1 (stereo partly drawn)
active: [7] 1 µM
inactive: [15] | [16] | [17] | [18] | [8] | [10]

C=CC(=O)OCCC(F)(F)C(F)(F)C(F)(F)C(F)(F)C(F)(F)C(F)(F)C(F)(F)C(F)(F)F
inactive: [14]

O=[As](O)(O)O
active: [15] 4.31 µM | [16] 1.4 µM | [17] 74.5 µM | [18] 71.4 µM

Clc1cc(Cl)c(-c2cc(Cl)c(Cl)c(Cl)c2Cl)cc1Cl
inactive: [15] | [16]
active: [17] 14.2 µM | [18] 19.1 µM

C=CC(F)(F)C(F)(F)C(F)(F)C(F)(F)C(F)(F)C(F)(F)C(F)(F)C(F)(F)C=C
inactive: [14]

CCOP(=O)(OCC)OC(Cl)C(Cl)(Cl)Cl (stereo not drawn)
active: [1] 79.5 µM | [6] 9.85 µM
inactive: [2] | [3] | [4] | [5] | [8] | [9] | [10] | [11]

O=C(O)C(F)(F)C(F)(F)C(F)(F)C(F)(F)C(F)(F)C(F)(F)C(F)(F)C(F)(F)C(F)(F)C(F)(F)C(F)(F)C(F)(F)F
inactive: [14]

C=C(C)C(=O)OCC(F)(F)C(F)(F)C(F)(F)C(F)(F)C(F)(F)C(F)(F)C(F)(F)F
inactive: [14]

FC(F)(F)C(F)(F)C(F)(F)CI
inactive: [14]

O=[As]O
active: [1] 5 µM | [2] 3.32 µM | [3] 4.43 µM | [4] 2.79 µM | [5] 2.61 µM | [6] 2.74 µM
inactive: [7] | [8]

CC1(C)[C@H](C=C(Cl)Cl)[C@H]1C(=O)OCc1c(F)c(F)cc(F)c1F
inactive: [10]
active: [1] 9.4 µM | [2] 80.1 µM | [3] 11.9 µM | [4] 22 µM | [5] 81.1 µM | [6] 8.94 µM | [9] 18.1 µM | [11] 21.7 µM
